For 40 compounds, outcome and cytotoxicity results are on record in PubChem BioAssay (Tox21).

Results filed as inconclusive are left out. A number with no mark means an inactive call. Activity calls are given as the source filed them. The call rests on the fitted dose curve; in most records, active means well fitted activation curve with a large enough effect in the repeat runs; inconclusive means weak or mixed curves; inactive means flat fitted curve, though single readings scatter.
On the % scale 0 is the no-effect control and ±100 the full control effect.

This assay is described as follows: A CellTox Green Cytotoxicity Assay to monitor cytotoxicity in HepG2 cells - 24 hour (AID 1224878). Further: nearly all actives have a fitted effect of over 45% in size. Conditions: CellTox Green fluorescence; series mostly up to 76.8 µM. The source says:
National Center for Advancing Translational Sciences [NCATS]
NIH Chemical Genomics Center [NCGC]
U.S. Environmental Protection Agency [EPA]
National Institutes of Environmental Health Sciences [NIEHS]
National Toxicology Program [NTP]
Cell-based models are critical for drug discovery. Determining the natural cytotoxic effects resulting from test compounds is an essential research activity. A CellTox Green Cytotoxicity Assay to monitor cytotoxicity in real time of continues cell culture during 40 hours of the compound treatment was used to screen Tox21 10K library compounds in HepG2 cells. CellTox Green Cytotoxicity Assay is a nonlytic, homogeneous, biofluorescent method to measure cytotoxicity in cell culture after experimental manipulation. The assay system uses a proprietary asymmetric cyanine dye that is excluded from viable cells but preferentially stains the dead cell's DNA. […] Viable cells produce no appreciable increases in fluorescence. Therefore, the fluorescence signal produced by the binding interaction with dead cell DNA is proportional to cytotoxicity.
The mixture of HepG2 cell suspension and reagents were dispensed at 600cells/6 ul/well in 1536-well tissue culture treated black solid bottom plates using a Multidrop dispenser. After the assay plates were incubated at a 37 C/5% CO2 incubator for 5 hours, 23 nL of compounds dissolved in DMSO, positive and negative controls was transferred to the assay plate by a pintool work station. The plates were incubated at 37 C for 40 hours. The fluorescence intensity were measured at 0h, 8h, 16h, 24h, 32h and 40h time points using ViewLux plate reader during compound treatment.
As for `CNS(=O)(=O)CCc1ccc2[nH]cc(C3CCN(C)CC3)c2c1`, the compound was called inactive.

For the compound `Cc1ccc(C=O)cc1C`, the compound was classed as inactive.

Take `O=C(O)CCSSCCC(=O)O`: the outcome was inactive. On the same count and under the same terms, the same measure for `Cc1ccc2ccc(Cl)cc2n1`: “inactive”; for `CCn1ccc(NS(=O)(=O)c2ccc(N)cc2)nc1=O`: “inactive”. With `CC(C)CCCCOC(=O)c1ccccc1C(=O)OCCCCC(C)C`, the call was inactive. On to `C[C@@H](Oc1ccc(CNC(=O)c2cccnc2Oc2ccc3c(c2)OCO3)c(F)c1)C(=O)O`, for which the result was inactive.

Regarding `O=C(OCC(O)CO)c1ccccc1Nc1ccnc2c(C(F)(F)F)cccc12` (stereo not given), the result was inactive. Same read-out and setting: the entry for `O=C1CCCC(=O)O1` is “inactive”; for `O=Cc1ccc(Cl)c(Cl)c1` it is “inactive”; for `N[C@@H](CCC(=O)Nc1ccc([N+](=O)[O-])cc1)C(=O)O` it is “inactive”. As to `Cc1cccc2nccnc12`, the outcome was inactive. Turning to `COc1ccc2nc(SCc3ncc(C)c(OC)c3C)[nH]c2c1`, the outcome was inactive. Same read-out and setting: the same measure for `NCCN1CCOCC1`: “inactive”. On to `O=C(CCN1CCN(CCO)CC1)N1c2ccccc2Sc2ccc(C(F)(F)F)cc21`, for which the outcome was inactive.

Consider `O=C1c2ccccc2C(=O)C1c1ccccc1`, for which the compound was called inactive. On the same count and under the same terms, the entry for `CN(C)C(=O)CNC(=O)Cc1ccccc1` is “inactive”.

As for `COc1ccc(S(=O)(=O)N2c3ccc(Cl)cc3[C@@](O)(c3ccccc3Cl)[C@H]2C(=O)N2CCC[C@@H]2C(N)=O)cc1OC`, the outcome was inactive.

Regarding `CC(C)OC(=O)CCCCC(=O)OC(C)C`, the outcome was inactive.

In the case of `CC(=O)CCCCn1c(=O)c2c(ncn2C)n(C)c1=O`, the outcome was inactive. As to `O=C1CC(c2ccc(Cl)cc2)CC(=O)N1`, the compound was called inactive. The same measure, in the same setting: the same measure for `Cc1ccccc1N=O`: “inactive”; for `NNc1nnc(NN)c2ccccc12`: “inactive”. Regarding `CCCCCCCC/C=C\CCCCCCCC(=O)OCCCC`, the cytotoxicity was -11.8% [at 15.8 µM]. With `CCOc1cc([N+](=O)[O-])c(OCC)cc1N1CCOCC1`, the outcome was inactive. On the same count and under the same terms, the entry for `CC(CO)c1ccccc1` (stereo not given) is “inactive”. The same measure, in the same setting: the entry for `FC(F)(F)c1ccccc1-n1ccnc1` is “inactive”. Take `CCN(CC)CC(=O)Nc1c(C)cccc1C`: the compound was classed as inactive. Still for that read-out and setting: the same measure for `Brc1ccc(-c2ccccc2)cc1`: “inactive”. Same read-out and setting: the same measure for `C[C@@H]1O[C@@H](O[C@@H]2[C@@H](O)[C@H](OCCc3ccc(O)c(O)c3)O[C@H](CO[C@@H]3O[C@H](CO)[C@@H](O)[C@H](O)[C@H]3O)[C@H]2OC(=O)/C=C/c2ccc(O)c(O)c2)[C@H](O)[C@H](O)[C@H]1O`: “inactive”. In the case of `c1ccc2nccnc2c1`, the result was inactive. With `COc1nccnc1NS(=O)(=O)c1ccc(N)cc1`, the result was inactive.

Regarding `Nc1nnc(-c2cccc(Cl)c2Cl)c(N)n1`, the compound was called inactive. Same read-out and setting: the entry for `Nc1ccc2cc(S(=O)(=O)O)cc(O)c2c1` is “inactive”; for `COc1ccc(-c2cc(=O)c3c(O)cc(O[C@@H]4O[C@H](CO[C@@H]5O[C@@H](C)[C@H](O)[C@@H](O)[C@H]5O)[C@@H](O)[C@H](O)[C@H]4O)cc3o2)cc1O` it is “inactive”; for `COCCc1ccc(OCC2CO2)cc1` (stereo not given) it is “inactive”. The same measure, in the same setting: the same measure for `O=S(=O)(O)c1cc(O)c2ccc(Nc3ccccc3)cc2c1`: “inactive”. Same read-out and setting: the same measure for `CCOC(=O)c1ncn2c1CN(C)C(=O)c1cc(F)ccc1-2`: “inactive”. For the compound `O=S(=O)(O)CCN1CCN(CCO)CC1`, the result was inactive. In the case of `N[C@@H](COP(=O)(O)O)C(=O)O`, the cytotoxicity is 0.599% [at 15.8 µM].
